Measured values reported in PubChem BioAssay AID485364 (National Center for Advancing Translational Sciences (NCATS), 2010).
Values joined by “and” are separate entries in the source; they are usually repeats but may differ in a detail not shown here. Equal values may be shown once. About 11,000 (3.1%) of roughly 360,000 compounds were called active. Where a call stands in place of a potency, no number is given. Inconclusive results (about 4%) are left out. Calls follow the shape of the dose curve; as a rule, active = well fitted inhibition curve with a large enough effect; inconclusive = small, poorly fitted or top-dose-only effect; inactive = no such curve, though single readings can be large or run the other way. Only a selection was taken, and actives are over-represented in it overall. Some compounds were tested as several samples or in several runs, with calls that do not always agree.

biological target: Schistosoma mansoni thioredoxin glutathione reductase (TGR) (UniProt Q962Y6); experiment: qHTS Assay for the Inhibitors of Schistosoma Mansoni Peroxiredoxins; settings: purified TGR, DTNB reduction, TNB absorbance 405 nm; series mostly up to 114 µM; also: nearly all actives have a fitted effect of over 60% in size
Procedure, shortened: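 First, TGR (20 nM dispensed) and NADPH were mixed with compound. Second, a 15 min room-temperature incubation followed. Third, further NADPH and then DTNB were added to start the reaction. Finally, TNB absorbance was monitored kinetically.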
Potency is read from the fitted curve at half-maximal effect.

Compound | Potency
O=C(NCC(c1ccc(Cl)cc1)N1CCOCC1)c1ccccc1F (stereo not drawn) | inactive
CCOc1ccc(C2C(C#N)=C(N)N(N(C)C)C3=C2C(=O)CCC3)cc1 (stereo not drawn) | inactive
COc1ccc(-c2nc3ccccc3c(=O)n2CCc2ccc(O)cc2)cc1 | inactive
Cc1ccc(S(=O)(=O)n2cnc3ccccc32)c(C)c1 | inactive
O=C(CN1CCOCC1)N/N=C/c1ccc(-c2ccc(Br)cc2)o1 | inactive
COc1cc2nc(SCC(=O)Nc3ccccc3F)n3nc(-c4ccccc4)nc3c2cc1OC | inactive
COC(=O)c1nc(NC(=O)c2ccc(C(C)(C)C)cc2)n[nH]1 | inactive
COc1ccc(-n2c(=O)c3sc4ccccc4c3n(CC(=O)Nc3cccc(C)c3)c2=O)cc1 | inactive
CSc1nnc(NC(=O)c2nc(S(=O)(=O)Cc3ccc(C)cc3)ncc2Cl)s1 | 3.16 µM (active)
Cc1ccc(NC(=O)C(Cc2ccccc2)NS(=O)(=O)c2ccc3c(c2)oc(=O)n3C)cc1C (stereo not drawn) | inactive
Cc1ccc(S(=O)(=O)NCc2nc3nc(C)cc(C)n3n2)cc1 | inactive
Cc1cc(NC(=O)CCS(=O)(=O)c2ccc(F)cc2)no1 | 17.8 µM (active)
CN(C)c1nc(N(C)C)nc(N(C#N)CCCl)n1 | 1 µM (active)
O=C(Nc1cccnc1)c1cc2cc(Br)ccc2oc1=O | inactive
Cc1ccc(-c2csc3nnc(SCC(=O)NCc4ccco4)n23)cc1 | inactive
Cc1c(Cl)cccc1NC(=O)Cn1cc(C(=O)c2cccs2)c2ccccc21 | inactive
O=C(NCc1ccc2c(c1)CCN2C(=O)c1ccccc1)Nc1cc(F)ccc1F | inactive
CCn1cc(C(=O)N2CCN(c3cc(C)ccc3C)CC2)c(=O)c2cc(S(=O)(=O)N(C)C3CCCCC3)ccc21 | inactive
O=S(=O)(NCCc1nnc2ccc(SCc3ccc(Cl)cc3Cl)nn12)c1ccccc1 | inactive
Cc1ccc(CSCC(=O)N(C)CC(=O)Nc2ccc(C)cc2)cc1 | inactive
Cc1ccc(NN=Nc2nc3c([nH]2)c(=O)n(C)c(=O)n3C)cc1 | 56.2 µM (active)
Cc1ccc(N(Cc2cc3ccccc3[nH]c2=O)C(=O)c2cccs2)cc1 | inactive
Cc1ccc(C)c(S(=O)(=O)n2cnc3ccccc32)c1 | inactive
COc1ccc(OC)c(NC(=O)CSC2=Nc3ccccc3C3=NC(CC(=O)NCCc4ccccc4)C(=O)N23)c1 (stereo not drawn) | inactive
Cc1ccccc1NC(=O)c1c(NC(=O)c2ccccc2F)sc2c1CCC(C)C2 (stereo not drawn) | inactive

Compound | Potency
CCOC(=O)C1(Cc2ccccc2C)CCCN(S(C)(=O)=O)C1 (stereo not drawn) | inactive
Cc1cc(C)c(S(=O)(=O)n2cc(C(C)C(N)C(=O)O)c3ccccc32)c(C)c1 (stereo not drawn) | 10 µM (active)
CC1CCC(N2CC(=O)N(CCC3=CCCCC3)C(c3ccc(F)cc3)C2=O)CC1 (stereo not drawn) | inactive
O=C(c1cccc(Br)c1)N1CCN(Cc2cc(=O)n3nc(-c4ccccc4)sc3n2)CC1 | inactive
Cc1ccccc1-c1nc(CS(=O)(=O)CC(=O)NC(C)c2ccccc2)c(C)o1 (stereo not drawn) | inactive and 39.8 µM (active)
CCOC(=O)C1(Cc2ccccc2C)CCCN(C(=O)c2ccc(COC)o2)C1 (stereo not drawn) | 15.8 µM (active)
NS(=O)(=O)c1ccc(NC(=O)COC(=O)c2ccco2)cc1 | inactive
COC(=O)c1ccccc1NS(=O)(=O)c1ccc2c(c1)CCCN2C(C)=O | inactive
CCOC(=O)c1ccc(-n2c(CCC(=O)O)ccc2-c2ccccc2)cc1 | 28.2 µM (active) and 50.1 µM (active)
CC(=O)Nc1ccc(NC(=O)CCCNC(=O)c2ccc(Cl)cc2)cc1 | inactive
Cc1ccc2c(c1)-c1c(cnn1CC(=O)Nc1ccccc1C#N)CO2 | inactive
Cn1cnc([N+](=O)[O-])c1Sc1n[nH]c(N)n1 | 10 µM (active)
Cc1csc2nc(COc3ccc(NC(=O)COc4ccccc4)cc3)cc(=O)n12 | inactive
Cc1cccc2nc(-c3ccc(Cl)s3)c(Nc3ccc4c(c3)OCCO4)n12 | inactive
Cc1ccc(C(=O)Cn2cccn2)cc1 | inactive
CCOC(=O)c1ccc(NC(=O)CS(=O)(=O)c2cn(CC)c3ccccc23)cc1 | inactive
O=C(NCc1ccco1)/C(=C/c1ccco1)NC(=O)c1ccccc1 | 39.8 µM (active)
COc1ccc2c(c1)c(=O)c(C(=O)c1ccccc1)cn2CC(=O)Nc1ccc2c(c1)OCCO2 | inactive
O=C(CSc1nnc(-c2c[nH]c3ccccc23)n1-c1ccc(F)cc1)NCc1ccco1 | inactive
CCc1ccc(N2C(=O)CN(S(=O)(=O)CC)CC2(C)C(=O)NC2CCCCC2)cc1 (stereo not drawn) | inactive
COc1ccccc1/C=C/C1=NC(=C\N(C)C)/C(=O)O1 | inactive
O=C(/C=C/c1ccco1)NC(=S)N1CCCCC1 | 25.1 µM (active)
CCCC(NS(=O)(=O)c1ccc(OC)cc1)C(=O)O (stereo not drawn) | inactive
O=S(=O)(c1ccc(C2CCCCC2)cc1)N1CCN(c2ccc(Cl)c(Cl)c2)CC1 | inactive
Cn1c(-c2ccc(F)cc2)cnc1SCC(=O)NCc1ccco1 | 31.6 µM (active)

Compound | Potency
CCOC(=O)C(=O)Nc1nc(-c2ccccc2)c(CC)s1 | inactive
Cc1oc(C)c2c(=O)cc(-c3ccc4c(c3)OCO4)cc(OC(=O)c3ccc(Cl)cc3)c12 | inactive
COc1ccc(-n2c(C)nc3c(cnn3-c3ccc(F)cc3)c2=O)cc1 | inactive
CCC(C)(C)n1nnnc1C(c1ccc(OC)c(OC)c1)N1CCN(C(=O)c2ccco2)CC1 (stereo not drawn) | inactive
Cc1ccc(NC(=O)c2oc3ccc(S(=O)(=O)N4CCCCC4)cc3c2C)cc1Cl | inactive
CC(=O)N1CCN(CC(C)(C)NS(=O)(=O)c2ccc(C)cc2)CC1 | inactive
Cc1ccc2c(=O)c(C(=O)c3cccc(Cl)c3)cn(CC(=O)NCc3ccccc3)c2n1 | inactive
CC(C)C(=O)NCC(c1cccs1)S(=O)(=O)c1ccc(F)cc1 (stereo not drawn) | inactive
COc1ccccc1C(=O)N/C(=C/c1ccco1)C(=O)Nc1ccc(C(=O)O)cc1 | 50.1 µM (active)
Cc1ccc(Nc2nnc(-c3ccc(C)c(S(=O)(=O)N4CCCCC4)c3)c3ccccc23)cc1 | inactive
Cc1ccc(C(=O)C(=S)N2CCOCC2)cc1 | inactive
CCn1c(SCC(=O)NCc2ccco2)nnc1-c1ccc(N)cc1 | inactive
COC(C(=O)NCc1ccccc1C)c1ccccc1 (stereo not drawn) | inactive
O=C(NC1CC(=O)N(c2ccccc2)C1)c1ccco1 (stereo not drawn) | inactive
COc1ccccc1C(c1nnnn1CC1CCCO1)N1CCN(c2ccccc2)CC1 (stereo not drawn) | inactive
O=C(CN1CCN(S(=O)(=O)/C=C/c2ccccc2)CC1)NC(=O)NCc1ccco1 | 28.2 µM (active)
CCCCS(=O)(=O)c1oc(-c2cccs2)nc1S(=O)(=O)c1ccccc1 | 0.501 µM (active)
COc1cccc(C(=O)NC2=NC(c3ccc(N(C)C)cc3)CC(=O)N2)c1 (stereo not drawn) | inactive
Cc1oc2ccc(O)c(CN3CCOCC3)c2c1C(=O)Nc1cccc(Cl)c1C | inactive
Cc1ccc(NC(=O)c2ccc3[nH]c(C)cc(=O)c3c2)c(C)c1 | inactive
COc1c(O)cc2oc(-c3ccc(O)c(O)c3)cc(=O)c2c1O | 39.8 µM (active)
Cc1c(-c2ccccc2)nc(N)c(C#N)c1-c1cccs1 | inactive
CC(=O)N(Cc1cc(=O)[nH]c2ccccc12)c1ccc(C)cc1C | inactive
COc1cc(NS(=O)(=O)c2ccc(NC(=O)CN3C(=O)c4ccccc4C3=O)cc2)ncn1 | inactive
CCNCCC(=O)N1c2ccccc2Sc2ccc(NC(=O)OCC)cc21 | inactive

Compound | Potency
CC(=O)Oc1cccc(N2C(=O)CC(Nc3ccc(N4CCOCC4)cc3)C2=O)c1 (stereo not drawn) | 22.4 µM (active)
Cc1cc(C)n2nc(SCC(N)=O)nc2n1 | inactive
O=C(c1cnn(-c2ccc(F)cc2)c1-n1cccc1)N1CCN(c2ccc(F)cc2)CC1 | inactive
Oc1c(Cl)cc(Cl)cc1/C=N/c1ncn[nH]1 | 20 µM (active)
Cc1nnc(NC(=O)c2ccc3nccnc3c2)s1 | inactive
COCC(C)n1c(C)cc(C(=O)COc2ccc(C)nc2[N+](=O)[O-])c1C (stereo not drawn) | inactive
Cc1ccc(Oc2c(C(F)(F)F)oc3c(CN4CCCCC4)c(O)ccc3c2=O)cc1 | inactive
CCCCN(CC(=O)Nc1cccc(S(=O)(=O)N2CCCC2)c1)Cc1nc2ccccc2c(=O)[nH]1 | 22.4 µM (active)
CC(=O)Nc1ccc(NC(=O)C2CCCN(S(=O)(=O)c3ccc4c(c3)CCCC(=O)N4)C2)cc1 (stereo not drawn) | inactive
Cc1ccc2c(c1)=C/C(=C\c1c(O)[nH]c(=O)[nH]c1=O)C(=O)N=2 | 14.1 µM (active)
Cc1ccc(NC(=O)CCCNC(=O)c2ccc(Cl)cc2)cc1S(=O)(=O)N1CCCCC1 | inactive
Cc1ccc(S(=O)(=O)n2nc(-c3ccc(Cl)cc3)nc2NCc2ccccc2)cc1 | inactive
COC(=O)c1sccc1NC(=O)c1ccc(Cl)cc1 | inactive
Cc1csc2nc(COC(=O)c3ccccc3NC(=O)c3ccccc3Cl)cc(=O)n12 | inactive
CCOC(=O)C1=C(O)/C(=C/c2ccc(OCC(=O)Nc3ccc(C)cc3)cc2)N=C1C | inactive
Cc1nc(N2CCOCC2)c2c(C(=O)NCc3cccc(Cl)c3)c(C)oc2n1 | inactive
CCOc1ccc(C(C)=O)cc1COC(=O)CN1C(=O)NC2(CCCC2)C1=O | 10 µM (active)
Cc1cc(C)n2nc(SCC(=O)NC(=O)NCc3ccco3)nc2n1 | inactive
S=C(Nc1cccnc1)Nc1ccccn1 | inactive
Cc1cccc(N2CCN(C(=O)CCn3c(=O)c4cccn4c4cccnc43)CC2C)c1 (stereo not drawn) | inactive
CCOC(=O)Nc1ccc2c(c1)N(C(=O)CCN1CCN(CCO)CC1)c1ccccc1CC2 | inactive
Cc1ccc(Nc2c(-c3ccc(Cl)cc3)nc3sccn23)c(C)c1 | inactive
c1ccc(-c2nccc(-c3ccc(-n4cnc5ccccc54)cc3)n2)nc1 | inactive
